# HCV inh: qHTS Assay for Inhibitors of Hepatitis C Virus (HCV). hit rate 3.4% among 340,000. Huh7.5.1 HCVcc-Cre infection, luciferase reporter, 44 h. Potency, µM (highest dose often 41.8 µM), inactives show at the top dose activity change, negative = inhibition, most hits filed as inhibitors; note: potency is the fitted concentration of half-maximal effect; % is set by controls: 0 for no effect and ±100 for the full control effect
#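 Reporter virus HCVcc-Cre (~0.5 moi) infects cells exposed to compound; seeding density 1,000 cells/well with 4 h settling beforehand. Luminescence, 15 sec read, taken 44 h post-infection following a 15 min RT substrate incubation.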
# Pf growth 48h: Primary qHTS for delayed death inhibitors of the malarial parasite plastid, 48 hour incubation. P. falciparum luciferase growth in erythrocytes, 48 h. Potency, µM (series often up to 28.7 µM), for the others: at the top dose activity change, negative = inhibition, usual class: inhibitors. hit rate 5.9% among 310,000; note: potency is the fitted concentration of half-maximal effect; % is set by controls: 0 for no effect and ±100 for the full control effect
#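 Luminescence readout; reporter = integrated firefly luciferase in P. falciparum. RBC culture at 2% hematocrit, 0.1% parasitemia final, 37 C/5% CO2; decreased signal taken as growth inhibition.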
# Pf growth 96h: Primary qHTS for delayed death inhibitors of the malarial parasite plastid, 96 hour incubation. P. falciparum luciferase reporter growth, 96 h. Potency, µM (highest dose often 28.7 µM), inactives show top-dose activity change, negative = inhibition, hits mostly inhibitors. hit rate 6.9% among 320,000; note: potency is the fitted concentration of half-maximal effect; % is set by controls: 0 for no effect and ±100 for the full control effect
#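 Two-generation exposure (96 h) targets delayed-death phenotype. Reporter parasites carrying integrated firefly luciferase, in red cells at 2% hematocrit and 0.05% parasitemia final, kept at 37 C, 5% CO2; luminescence loss indicates inhibition.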
# Shiga inhibitor: A qHTS for Small Molecule Inhibitors of Shiga Toxin; Vero cells, Shiga toxin protein synthesis inhibition reporter; inhibition, % at 38.7 µM; hit rate 9.2% among 290,000; AID 2315, 2010; in the data active = inhibition mostly above about 28%, no sharp cut-off; inactive = mostly below about 43%; note: 0% is about no effect
# CHX counter: Cycloheximide Counterscreen for Small Molecule Inhibitors of Shiga Toxin. hit rate 12% among 300,000. AID 2314, 2010. cell reporter, cycloheximide protein synthesis inhibition counterscreen. max response, %; in the data active = max response mostly above about 13%, no sharp cut-off; inactive = mostly below about 14%; note: read at 38.3 µM for the half of the compounds with a filed dose; 0% is about no effect
# HCMV antiviral: qHTS Assay for inhibitors of the human cytomegalovirus (HCMV). HFF cells, HCMV-luciferase reporter, 72 h; stronger effect = lower value. activity change, negative = inhibition, % at 57.5 µM. hit rate 4.5% among 410,000. AID 1259415, 2018; in the data active = activity change below about -60%; inconclusive = no clear call, values can overlap the other calls; inactive = above about -39%; note: % is set by controls: 0 for no effect and ±100 for the full control effect
#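 Inhibition of viral replication was scored as loss of reporter luminescence in HFFs infected with HCMV-luciferase (MOI 1 PFU/cell) for 72 h; compounds tested at 2 doses, normalized to buffer and Salinomycin controls.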
# An asterisk follows results filed as active; ? = inconclusive; nt = not tested or not shown. The list is not random: actives were taken first. Their share in the collection is about 21%. Unless noted, calls come from the whole dose curve; as a rule, active = well fitted inhibition curve with a large enough effect; inconclusive = small, poorly fitted or top-dose-only effect, or another doubt; inactive = no such curve, though single readings can be large or run the other way.
SMILES,HCV inh,Pf growth 48h,Pf growth 96h,Shiga inhibitor,CHX counter,HCMV antiviral
C[C@@]12CCOC13C=CC(=O)C=C3CC[C@H]2O (stereo partly specified),nt,nt,nt,nt,nt,-13
CCOc1ccc(C(=O)CCC(=O)NCC(=O)Nc2ccc(F)c(F)c2F)cc1,nt,nt,nt,nt,nt,26
CC(C)=CC(=O)Nc1nnc(C(C)C)s1,9%,96%,22%,53,46*,?
COc1ccc(Br)cc1/C=N/NC(=O)c1cc(OC)c(OC)c(OC)c1,?,1%,18%,7,0,?
CC(C)c1ccc(S(=O)(=O)N2CCC(C(=O)N3CCN(c4cccc(Cl)c4)CC3)CC2)cc1,?,nt,nt,nt,nt,-69*
COc1cc(CN2CCCC(C(=O)N3CCc4ccccc4C3)C2)cc(OC)c1OC (stereo unspecified),-15%,?,?,5,8,-33
COc1cc(C(=O)N2CCNC(=O)C2CC(=O)Nc2ccc(C)c(C)c2)cc(OC)c1OC (stereo unspecified),nt,nt,nt,nt,nt,-6
CCOc1ccccc1NC(=O)CN1C(=O)CC(c2ccc(C)c(C)c2)=Nc2ccccc21,nt,nt,nt,nt,nt,95
CC(C)CC(NC(N)=O)C(=O)NCc1ccccc1Cl (stereo unspecified),10%,32%,34%,36,35*,?
Cn1c(=O)n(Cc2ccc(F)cc2)c(=O)c2c1nc1n2CCCN1C1CCCCC1,12%,?,78%,15,-4,-67*
CC(C)(C)c1ccc(-c2nnc(N)o2)cc1,1%,13%,99%,67*,37*,167
Cc1ccc(NC(=S)N/N=C2\CC3CC=CC23)c(C)c1 (stereo unspecified),-7%,-2%,?,56,20*,-29
Cc1cc(C(=O)CSc2nnc(N)s2)c(C)n1Cc1ccco1,15%,277%,-43%,57*,39*,81
CC(C)(C)S(=O)N1C[C@@H]2CC(=O)C(CCO)=C2[C@H]1CCO (stereo partly specified),nt,nt,nt,nt,nt,8
Cc1ccc(NC(=O)CCn2c(=O)c3cccn3c3ccccc32)c(C)c1,?,?,13µM*,-9,-3,?
CC(=O)N1CCN(C(c2ccccc2)c2nnnn2C(C)(C)C)CC1 (stereo unspecified),nt,nt,nt,nt,nt,-7
CCc1noc(C)c1C(=O)N1CCN(S(=O)(=O)c2ccc(Cl)cc2)CC1,-4%,?,-31%,nt,nt,0
CC(C)c1nn2c(=O)cc(COC(=O)c3cccs3)nc2s1,nt,nt,nt,nt,nt,-7
Cc1ccsc1C1NC(=O)c2c(sc3c2CCN(C)C3)N1 (stereo unspecified),6%,nt,?,-4,1,0
Nc1cc2sc(-c3ccc(C(=O)O)cc3)nc2cc1Cl,38%,132%,20%,31*,26*,2
COc1cc(S(=O)(=O)N2CCCN(C)CC2)ccc1NC(C)=O,-2%,1%,23%,15,-3,-9
